{"source": "paper PMC7862700", "about": "“An all-to-all approach to the identification of sequence-specific readers for epigenetic DNA modifications on cytosine”", "experiment_in_all_cases": "DAPPL (digital affinity profiling via proximity ligation, sequencing); 10 mM Tris-HCl pH 7.5, 50 mM NaCl, 1 mM DTT, 4% glycerol, room temperature, 30 min; GST-TFs on glutathione beads, 16-mer random dsDNA library, 0.1% formaldehyde crosslink after washing; high values mean tight binding", "key": {"FEV": {"target": "T1, FEV (Homo sapiens, UniProt Q99581 1-238)", "T1 sequence": "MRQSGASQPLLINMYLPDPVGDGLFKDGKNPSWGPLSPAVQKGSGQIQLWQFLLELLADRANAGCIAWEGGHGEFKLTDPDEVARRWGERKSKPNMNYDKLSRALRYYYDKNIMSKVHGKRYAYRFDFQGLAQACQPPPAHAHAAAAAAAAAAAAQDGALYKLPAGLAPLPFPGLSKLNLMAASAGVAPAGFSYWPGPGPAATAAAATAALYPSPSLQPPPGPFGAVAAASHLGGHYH", "conditions": "protein: recombinant; tags: N-terminal GST; dsDNA, one strand shown", "procedure,_shortened": "(§1)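 In yeast, human transcription factors were expressed with a GST fusion, then pulled down on glutathione beads and given DNA barcodes. Pooled with a tag-only sample, they were exposed to 200 nmole of a 16-mer random double-stranded DNA library (Tris/NaCl/DTT/glycerol buffer, room temperature, 30 min), washed, crosslinked with 0.1% formaldehyde, proximity-ligated using BsaI/T4 ligase for 1 h at 37 °C, PCR-amplified and read on an Illumina NextSeq500. Each hexamer's frequency of reads for a factor, divided by the matching frequency for the tag-only sample, gives the binding signal.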"}, "ETV5": {"target": "ETV5 (Homo sapiens, UniProt P41161 1-510)", "sequence (P41161 whole entry)": "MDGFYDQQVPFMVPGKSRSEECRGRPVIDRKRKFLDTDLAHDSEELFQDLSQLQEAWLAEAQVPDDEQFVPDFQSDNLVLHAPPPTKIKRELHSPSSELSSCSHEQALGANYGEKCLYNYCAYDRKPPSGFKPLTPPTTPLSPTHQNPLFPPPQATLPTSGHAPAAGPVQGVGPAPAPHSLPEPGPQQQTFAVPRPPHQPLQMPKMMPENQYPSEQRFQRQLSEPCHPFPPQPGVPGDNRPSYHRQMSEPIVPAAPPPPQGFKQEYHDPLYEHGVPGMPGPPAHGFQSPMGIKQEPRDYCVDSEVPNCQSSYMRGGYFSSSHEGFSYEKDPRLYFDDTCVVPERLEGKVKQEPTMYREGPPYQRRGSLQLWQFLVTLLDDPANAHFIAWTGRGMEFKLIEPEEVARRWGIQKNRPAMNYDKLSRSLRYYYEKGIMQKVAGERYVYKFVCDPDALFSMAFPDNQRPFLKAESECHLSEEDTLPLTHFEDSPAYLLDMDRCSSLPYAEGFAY", "conditions": "protein: recombinant; tags: N-terminal GST; dsDNA, one strand shown", "procedure,_shortened": "as §1"}, "HSF1": {"target": "HSF1 (Homo sapiens, UniProt Q00613 1-529)", "sequence (Q00613 whole entry)": "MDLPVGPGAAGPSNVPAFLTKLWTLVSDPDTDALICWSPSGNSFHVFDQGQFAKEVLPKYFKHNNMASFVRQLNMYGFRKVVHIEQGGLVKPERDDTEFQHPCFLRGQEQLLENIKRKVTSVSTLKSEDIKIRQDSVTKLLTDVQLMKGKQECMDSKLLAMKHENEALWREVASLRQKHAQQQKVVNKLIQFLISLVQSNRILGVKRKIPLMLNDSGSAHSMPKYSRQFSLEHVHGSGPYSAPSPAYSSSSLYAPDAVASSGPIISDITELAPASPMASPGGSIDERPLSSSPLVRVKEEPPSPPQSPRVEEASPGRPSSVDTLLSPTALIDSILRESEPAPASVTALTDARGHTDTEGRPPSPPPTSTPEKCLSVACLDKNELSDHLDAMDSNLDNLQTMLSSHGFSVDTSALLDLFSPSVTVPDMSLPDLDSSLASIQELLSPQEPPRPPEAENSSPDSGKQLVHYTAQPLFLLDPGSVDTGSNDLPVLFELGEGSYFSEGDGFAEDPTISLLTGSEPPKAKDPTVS", "conditions": "protein: recombinant; tags: N-terminal GST; chain copies: 3; dsDNA, one strand shown", "procedure,_shortened": "as §1"}, "SPIC": {"target": "T2, SPIC (Homo sapiens, UniProt Q8N5J4 1-248)", "T2 sequence": "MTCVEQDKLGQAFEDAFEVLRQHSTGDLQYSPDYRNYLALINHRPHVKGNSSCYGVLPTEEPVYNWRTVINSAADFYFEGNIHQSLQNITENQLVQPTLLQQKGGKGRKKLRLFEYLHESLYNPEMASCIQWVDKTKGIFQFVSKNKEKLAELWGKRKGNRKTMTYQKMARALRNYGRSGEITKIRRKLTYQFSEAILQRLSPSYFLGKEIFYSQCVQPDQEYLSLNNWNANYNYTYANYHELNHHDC", "conditions": "protein: recombinant; tags: N-terminal GST; dsDNA, one strand shown", "procedure,_shortened": "as §1"}, "ELF4": {"target": "ELF4 (Homo sapiens, UniProt Q99607 1-663)", "sequence (Q99607 whole entry)": "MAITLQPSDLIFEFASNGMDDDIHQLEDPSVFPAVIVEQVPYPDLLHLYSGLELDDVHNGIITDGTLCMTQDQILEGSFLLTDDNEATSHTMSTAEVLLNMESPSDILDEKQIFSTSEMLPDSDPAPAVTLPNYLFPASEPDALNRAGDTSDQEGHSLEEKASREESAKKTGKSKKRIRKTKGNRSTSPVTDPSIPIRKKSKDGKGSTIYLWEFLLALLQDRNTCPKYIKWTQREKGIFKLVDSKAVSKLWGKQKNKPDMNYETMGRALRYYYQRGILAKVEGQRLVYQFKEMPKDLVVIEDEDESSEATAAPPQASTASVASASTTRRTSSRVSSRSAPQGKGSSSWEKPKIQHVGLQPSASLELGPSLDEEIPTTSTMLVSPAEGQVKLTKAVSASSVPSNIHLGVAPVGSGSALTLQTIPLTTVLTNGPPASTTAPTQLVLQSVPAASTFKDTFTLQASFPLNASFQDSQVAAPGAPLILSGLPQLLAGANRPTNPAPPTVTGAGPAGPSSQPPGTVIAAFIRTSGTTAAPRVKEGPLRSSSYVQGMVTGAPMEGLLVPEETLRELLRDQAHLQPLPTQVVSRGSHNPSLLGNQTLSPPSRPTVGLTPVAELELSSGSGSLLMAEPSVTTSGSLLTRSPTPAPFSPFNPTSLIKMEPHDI", "conditions": "protein: recombinant; tags: N-terminal GST; dsDNA, one strand shown", "procedure,_shortened": "as §1"}, "ELK4": {"target": "T3, ELK4 (Homo sapiens, UniProt P28324-2 1-405)", "T3 sequence": "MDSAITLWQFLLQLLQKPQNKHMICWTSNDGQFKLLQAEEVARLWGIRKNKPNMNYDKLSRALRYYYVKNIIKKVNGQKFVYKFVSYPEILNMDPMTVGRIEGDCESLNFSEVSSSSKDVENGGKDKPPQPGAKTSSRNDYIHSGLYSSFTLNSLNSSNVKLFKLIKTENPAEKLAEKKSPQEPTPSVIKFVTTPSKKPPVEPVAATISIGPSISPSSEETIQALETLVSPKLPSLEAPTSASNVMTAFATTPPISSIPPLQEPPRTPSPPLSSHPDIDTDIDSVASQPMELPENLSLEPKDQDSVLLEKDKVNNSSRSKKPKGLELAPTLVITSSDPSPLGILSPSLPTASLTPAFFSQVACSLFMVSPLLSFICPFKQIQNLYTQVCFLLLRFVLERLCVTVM", "conditions": "protein: recombinant; tags: N-terminal GST; dsDNA, one strand shown", "procedure,_shortened": "as §1"}, "ETV2": {"target": "T4, ETV2 (Homo sapiens, UniProt O00321 1-342)", "T4 sequence": "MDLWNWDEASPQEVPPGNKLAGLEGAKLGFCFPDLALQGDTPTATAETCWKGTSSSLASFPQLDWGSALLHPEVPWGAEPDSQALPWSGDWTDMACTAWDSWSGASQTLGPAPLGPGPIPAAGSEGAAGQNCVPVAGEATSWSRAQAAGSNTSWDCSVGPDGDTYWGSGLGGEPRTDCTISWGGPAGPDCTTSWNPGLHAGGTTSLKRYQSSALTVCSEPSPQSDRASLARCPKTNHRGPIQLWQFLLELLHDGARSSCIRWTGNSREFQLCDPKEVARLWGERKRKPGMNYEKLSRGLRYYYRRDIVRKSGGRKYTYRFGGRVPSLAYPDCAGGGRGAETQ", "conditions": "protein: recombinant; tags: N-terminal GST; dsDNA, one strand shown", "procedure,_shortened": "as §1"}, "ELF3": {"target": "T5, ELF3 (Homo sapiens, UniProt P78545 1-371)", "T5 sequence": "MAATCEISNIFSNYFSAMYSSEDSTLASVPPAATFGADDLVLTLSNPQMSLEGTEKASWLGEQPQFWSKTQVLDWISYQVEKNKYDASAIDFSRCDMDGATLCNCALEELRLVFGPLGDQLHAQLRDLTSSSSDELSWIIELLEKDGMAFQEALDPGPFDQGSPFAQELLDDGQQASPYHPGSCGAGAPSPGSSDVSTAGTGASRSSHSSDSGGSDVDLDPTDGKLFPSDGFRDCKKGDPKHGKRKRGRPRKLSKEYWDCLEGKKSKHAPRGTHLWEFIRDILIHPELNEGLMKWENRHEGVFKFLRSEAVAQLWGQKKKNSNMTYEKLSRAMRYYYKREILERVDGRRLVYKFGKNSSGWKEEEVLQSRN", "conditions": "protein: recombinant; tags: N-terminal GST; dsDNA, one strand shown", "procedure,_shortened": "as §1"}, "CRX": {"target": "CRX (Homo sapiens, UniProt O43186 1-299)", "sequence (O43186 whole entry)": "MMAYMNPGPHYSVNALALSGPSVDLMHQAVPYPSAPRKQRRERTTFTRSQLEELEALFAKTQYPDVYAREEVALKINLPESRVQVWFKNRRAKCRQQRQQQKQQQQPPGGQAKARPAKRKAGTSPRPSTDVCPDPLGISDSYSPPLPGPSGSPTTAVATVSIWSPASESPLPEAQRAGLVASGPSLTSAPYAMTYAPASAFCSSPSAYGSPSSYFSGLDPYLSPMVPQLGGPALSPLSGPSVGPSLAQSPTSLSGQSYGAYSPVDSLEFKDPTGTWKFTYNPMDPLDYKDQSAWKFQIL", "conditions": "protein: recombinant; tags: N-terminal GST; dsDNA, one strand shown", "procedure,_shortened": "as §1"}, "ETV1": {"target": "ETV1 (Homo sapiens, UniProt P50549 1-477)", "sequence (P50549 whole entry)": "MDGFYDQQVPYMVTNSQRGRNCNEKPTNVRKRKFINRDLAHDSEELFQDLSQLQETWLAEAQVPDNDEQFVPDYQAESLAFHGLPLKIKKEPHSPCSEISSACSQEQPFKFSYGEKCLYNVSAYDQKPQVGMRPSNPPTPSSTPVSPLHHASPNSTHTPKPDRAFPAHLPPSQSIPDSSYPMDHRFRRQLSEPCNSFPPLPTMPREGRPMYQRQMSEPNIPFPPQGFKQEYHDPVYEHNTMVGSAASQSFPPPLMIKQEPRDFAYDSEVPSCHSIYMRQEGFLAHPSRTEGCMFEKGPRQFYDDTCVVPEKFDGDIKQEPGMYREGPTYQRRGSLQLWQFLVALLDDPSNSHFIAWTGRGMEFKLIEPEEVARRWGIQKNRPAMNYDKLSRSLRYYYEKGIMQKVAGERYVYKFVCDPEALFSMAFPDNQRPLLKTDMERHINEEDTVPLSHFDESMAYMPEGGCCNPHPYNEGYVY", "conditions": "protein: recombinant; tags: N-terminal GST; dsDNA, one strand shown", "procedure,_shortened": "as §1"}}}
{"sequence": "ACGACT", "values": [{"measurement": "binding signal", "setting": "FEV", "result": "1.28 fold enrichment (6-mer frequency, TF over GST control)"}, {"measurement": "binding signal", "setting": "ETV5", "result": "1.15 fold enrichment (6-mer frequency, TF over GST control)"}, {"measurement": "binding signal", "setting": "HSF1", "result": "1.2 fold enrichment (6-mer frequency, TF over GST control)"}, {"measurement": "binding signal", "setting": "SPIC", "result": "1.26 fold enrichment (6-mer frequency, TF over GST control)"}, {"measurement": "binding signal", "setting": "ELF4", "result": "1.23 fold enrichment (6-mer frequency, TF over GST control)"}, {"measurement": "binding signal", "setting": "ELK4", "result": "1.39 fold enrichment (6-mer frequency, TF over GST control)"}, {"measurement": "binding signal", "setting": "ETV2", "result": "1.27 fold enrichment (6-mer frequency, TF over GST control)"}, {"measurement": "binding signal", "setting": "ELF3", "result": "1.11 fold enrichment (6-mer frequency, TF over GST control)"}, {"measurement": "binding signal", "setting": "CRX", "result": "1.19 fold enrichment (6-mer frequency, TF over GST control)"}, {"measurement": "binding signal", "setting": "ETV1", "result": "1.29 fold enrichment (6-mer frequency, TF over GST control)"}]}
